Active and inactive are the calls of the source. Rule for the calls: active = hit-call score of the fitted dose curve at least 0.9, where 1 is the maximum; inactive = score below 0.9.
Legend:
Conditions in all cases: mRNA level, 48 h; actives raise or lower the signal
[1] = read-out: flavin-containing dimethylaniline monooxygenases 3 (FMO3), FMO3 (gene 2328); assay: LTEA_HepaRG_FMO3: Life Technologies and Expression Analysis (LTEA) Assay for flavin-containing dimethylaniline monooxygenases 3 (FMO3) using HepaRG (AID 2283453)
How it was run: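 Differentiated HepaRG cells in serum-free induction medium, exposed 48 h in duplicate to 8 half-log concentrations up to 100 uM in 0.5% DMSO. FMO3 mRNA by qRT-PCR, normalized to ACTB, GAPDH, POLR2A; bidirectional fit vs DMSO.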

[2] = read-out: Cytochrome P450 (CYP1A1), CYP1A1 (gene 1543); assay: LTEA_HepaRG_CYP1A1: Life Technologies and Expression Analysis (LTEA) Assay for Cytochrome P450 (CYP1A1) using HepaRG (AID 2283454)
How it was run: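 Induction of CYP1A1 mRNA in a human hepatic cell line was measured 48 h after dosing, with 1 mM phenobarbital as induction positive control and 0.5% DMSO vehicle as baseline for bidirectional curve fitting.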

[3] = read-out: CFLAR gene, CFLAR (gene 8837); assay: LTEA_HepaRG_CFLAR: Life Technologies and Expression Analysis (LTEA) Assay for CFLAR gene using HepaRG (AID 2283455)
How it was run: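 Differentiated HepaRG cells in serum-free induction medium were exposed 48 h in duplicate to eight half-log concentrations up to 100 uM in 0.5% DMSO; mRNA measured by TaqMan qRT-PCR, normalized to ACTB, GAPDH, POLR2A; bidirectional fitting versus DMSO.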

[4] = read-out: Forkhead box O1 (FOXO1), FOXO1 (gene 2308); assay: LTEA_HepaRG_FOXO1: Life Technologies and Expression Analysis (LTEA) Assay for Forkhead box O1 (FOXO1) using HepaRG (AID 2283456)
How it was run: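 Differentiated HepaRG cells, in serum-free induction medium with 0.5% DMSO, exposed 48 h in duplicate to 8-point half-log series from 100 uM. FOXO1 mRNA measured by TaqMan qRT-PCR, normalized to ACTB, GAPDH, POLR2A; bidirectional fit versus DMSO.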

[5] = read-out: growth arrest and DNA damage 45 (GADD45A), GADD45A (gene 1647); assay: LTEA_HepaRG_GADD45A: Life Technologies and Expression Analysis (LTEA) Assay for growth arrest and DNA damage 45 (GADD45A) using HepaRG (AID 2283458)
How it was run: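 Cells plated and cultured 48 h, switched to serum-free induction medium, then dosed for 48 h (100 uM top, half-log dilutions, 0.5% DMSO). RNA was isolated and transcript measured by Fluidigm qRT-PCR.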

[6] = read-out: Forkhead box O3 (FOXO3), FOXO3 (gene 2309); assay: LTEA_HepaRG_FOXO3: Life Technologies and Expression Analysis (LTEA) Assay for Forkhead box O3 (FOXO3) using HepaRG (AID 2283459)
How it was run: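 Differentiated human HepaRG cells, 48 h post-plating, exposed in duplicate for 48 h in serum-free induction medium; 8-point half-log series from 100 uM in 0.5% DMSO. FOXO3 mRNA by TaqMan qRT-PCR, normalized to ACTB/GAPDH/POLR2A; bidirectional fit versus DMSO.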

[7] = read-out: ABC Transporter (ABCB1), ABCB1 (gene 5243); assay: LTEA_HepaRG_ABCB1: Life Technologies and Expression Analysis (LTEA) Assay for ABC Transporter (ABCB1) using HepaRG (AID 2283460)
How it was run: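 HepaRG cells exposed in duplicate for 48 h in serum-free induction medium to eight half-log concentrations up to 100 uM in 0.5% DMSO. ABCB1 mRNA quantified by qRT-PCR, normalised to ACTB, GAPDH and POLR2A; fitted bidirectionally versus DMSO.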

[8] = read-out: growth arrest and DNA damage 45 (GADD45B), GADD45B (gene 4616); assay: LTEA_HepaRG_GADD45B: Life Technologies and Expression Analysis (LTEA) Assay for growth arrest and DNA damage 45 (GADD45B) using HepaRG (AID 2283461)
How it was run: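 Values are bidirectional concentration-response fits against 0.5% DMSO controls. Underlying data: qRT-PCR mRNA levels in human HepaRG liver cells treated 48 h in serum-free induction medium, eight concentrations topping at 100 uM.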

[9] = read-out: ABC Transporter (ABCC3), ABCC3 (gene 8714); assay: LTEA_HepaRG_ABCC3: Life Technologies and Expression Analysis (LTEA) Assay for ABC Transporter (ABCC3) using HepaRG (AID 2283462)
How it was run: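 Differentiated HepaRG liver cells receive test chemicals at eight concentrations (max 100 uM) for 48 h. Expression of ABCC3 is quantified by qRT-PCR against ACTB, GAPDH and POLR2A, and activity is fitted in both directions against the DMSO control.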

[10] = read-out: ABC Transporter (ABCB11), ABCB11 (gene 8647); assay: LTEA_HepaRG_ABCB11: Life Technologies and Expression Analysis (LTEA) Assay for ABC Transporter (ABCB11) using HepaRG (AID 2283463)
How it was run: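 Differentiated human HepaRG cells in serum-free induction medium, dosed in duplicate for 48 h. Eight-point half-log series from 100 uM in 0.5% DMSO; ABCB11 mRNA by qRT-PCR, normalized to ACTB, GAPDH, POLR2A, fitted bidirectionally versus DMSO.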

[11] = read-out: ABC Transporter (ABCC2), ABCC2 (gene 1244); assay: LTEA_HepaRG_ABCC2: Life Technologies and Expression Analysis (LTEA) Assay for ABC Transporter (ABCC2) using HepaRG (AID 2283464)
How it was run: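 Gene expression of ABCC2 was determined by qRT-PCR in HepaRG cells exposed 48 h to chemicals (highest 100 uM, half-log dilutions). Activity was fitted in both directions relative to 0.5% DMSO vehicle.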

[12] = read-out: Broad substrate specificity ATP-binding cassette transporter ABCG2 (Homo sapiens) (UniProt Q9UNQ0); assay: LTEA_HepaRG_ABCG2: Life Technologies and Expression Analysis (LTEA) Assay for ABC Transporter (ABCG2) using HepaRG (AID 2283465)
How it was run: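 Differentiated HepaRG cells were exposed for 48 h in serum-free induction medium to 8 half-log concentrations, top 100 uM, in 0.5% DMSO. ABCG2 mRNA was measured by qRT-PCR, normalized to ACTB, GAPDH and POLR2A, with bidirectional fitting versus DMSO.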

[13] = read-out: ATP-citrate lyase (ACLY), ACLY (gene 47); assay: LTEA_HepaRG_ACLY: Life Technologies and Expression Analysis (LTEA) Assay for ATP-citrate lyase (ACLY) using HepaRG (AID 2283466)
How it was run: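 Differentiated HepaRG cells exposed 48 h in serum-free induction medium to eight half-log concentrations up to 100 uM in 0.5% DMSO, duplicates. Transcript measured by Fluidigm TaqMan qRT-PCR, normalized to ACTB, GAPDH, POLR2A; bidirectional fit versus DMSO.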

[14] = read-out: Peroxisomal acyl-coenzyme A oxidase 1 (ACOX1) gene, ACOX1 (gene 51); assay: LTEA_HepaRG_ACOX1: Life Technologies and Expression Analysis (LTEA) Assay for Peroxisomal acyl-coenzyme A oxidase 1 (ACOX1) gene using HepaRG (AID 2283467)
How it was run: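 HepaRG cells, plated 48 h then switched to serum-free induction medium, were exposed in duplicate for 48 h to 8-point half-log concentrations up to 100 uM in 0.5% DMSO. ACOX1 mRNA was measured by qRT-PCR, normalized to ACTB/GAPDH/POLR2A, and fitted bidirectionally versus DMSO.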

[15] = read-out: Alkaline Phosphatase, Placental (ALPP) gene, ALPP (gene 250); assay: LTEA_HepaRG_ALPP: Life Technologies and Expression Analysis (LTEA) Assay for Alkaline Phosphatase, Placental (ALPP) gene using HepaRG (AID 2283468)
How it was run: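 Expression of ALPP was quantified by qRT-PCR against three housekeeping genes in human HepaRG cultures treated for 48 h with an eight-point concentration series up to 100 uM. Activity in either direction was fitted relative to 0.5% DMSO.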

[16] = read-out: Bcl-2 (BAD) gene, BAD (gene 572); assay: LTEA_HepaRG_BAD: Life Technologies and Expression Analysis (LTEA) Assay for Bcl-2 (BAD) gene using HepaRG (AID 2283469)
How it was run: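 Differentiated HepaRG cells were exposed in duplicate in 0.5% DMSO for 48 h to eight-point half-log concentrations up to 100 uM. BAD mRNA was measured by Fluidigm TaqMan qRT-PCR, normalized to ACTB, GAPDH and POLR2A, and fitted bidirectionally against DMSO.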

[17] = read-out: Bcl-2 (BAX) gene, BAX (gene 581); assay: LTEA_HepaRG_BAX: Life Technologies and Expression Analysis (LTEA) Assay for Bcl-2 (BAX) gene using HepaRG (AID 2283470)
How it was run: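 HepaRG (human liver), 48 h exposure, duplicate wells. 8-pt curve, half-log from 100 uM, 0.5% DMSO. BAX transcript by TaqMan qRT-PCR; ACTB/GAPDH/POLR2A normalization; gain or loss vs DMSO baseline.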

[18] = read-out: adenosine kinase (ADK) gene, ADK (gene 132); assay: LTEA_HepaRG_ADK: Life Technologies and Expression Analysis (LTEA) Assay for adenosine kinase (ADK) gene using HepaRG (AID 2283471)
How it was run: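 Read-out is ADK transcript level measured by qRT-PCR and normalised to three housekeeping genes. Cells are human HepaRG, dosed for 48 h at up to 100 uM in 0.5% DMSO. Gain or loss of signal is fitted against DMSO controls.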

[19] = read-out: Alpha-fetoprotein (AFP) gene, AFP (gene 174); assay: LTEA_HepaRG_AFP: Life Technologies and Expression Analysis (LTEA) Assay for Alpha-fetoprotein (AFP) gene using HepaRG (AID 2283472)
How it was run: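 HepaRG, single lot; 48 h post-plating -> serum-free induction medium; cpd 8-pt, 100 uM top, half-log, 0.5% DMSO, duplicate, 48 h. RNA -> qRT-PCR AFP, norm ACTB/GAPDH/POLR2A. Bidirectional fit vs DMSO.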

Sequence of Broad substrate specificity ATP-binding cassette transporter ABCG2 (Homo sapiens) (Q9UNQ0 whole entry, looked up): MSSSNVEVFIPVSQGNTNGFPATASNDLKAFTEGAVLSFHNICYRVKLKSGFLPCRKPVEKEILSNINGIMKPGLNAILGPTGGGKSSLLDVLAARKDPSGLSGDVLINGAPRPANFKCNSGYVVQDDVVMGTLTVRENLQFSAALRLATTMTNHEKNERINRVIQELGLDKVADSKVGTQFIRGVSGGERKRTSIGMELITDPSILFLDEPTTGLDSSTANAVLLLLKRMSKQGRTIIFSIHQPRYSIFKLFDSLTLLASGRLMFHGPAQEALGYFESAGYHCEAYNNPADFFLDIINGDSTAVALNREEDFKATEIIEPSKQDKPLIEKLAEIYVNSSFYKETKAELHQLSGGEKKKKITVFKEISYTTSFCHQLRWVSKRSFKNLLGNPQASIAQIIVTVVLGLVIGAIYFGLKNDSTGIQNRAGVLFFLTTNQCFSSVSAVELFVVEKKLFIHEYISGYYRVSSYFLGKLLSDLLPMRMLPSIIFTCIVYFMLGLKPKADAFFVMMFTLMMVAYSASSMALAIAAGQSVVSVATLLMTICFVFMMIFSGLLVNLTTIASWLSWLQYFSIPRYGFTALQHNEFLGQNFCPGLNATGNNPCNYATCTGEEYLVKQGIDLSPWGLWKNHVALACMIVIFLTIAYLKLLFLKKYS

Structure (SMILES): CCCOC(=O)NCCCN(C)C
- outcome [1]: inactive
- outcome [2]: inactive
- outcome [3]: inactive
- outcome [4]: inactive
- outcome [5]: inactive
- outcome [6]: inactive
- outcome [7]: inactive
- outcome [8]: inactive
- outcome [9]: inactive
- outcome [10]: inactive
- outcome [11]: inactive
- outcome [12]: inactive
- outcome [13]: inactive
- outcome [14]: inactive
- outcome [15]: inactive
- outcome [16]: inactive
- outcome [17]: inactive
- outcome [18]: inactive
- outcome [19]: inactive

Structure (SMILES): Cc1nn(C)c(Oc2ccccc2)c1C=NOCc1ccc(C(=O)OC(C)(C)C)cc1
- AC50 [1]: 2.87 µM (active)
- AC50 [2]: 19.6 µM (active)
- outcome [3]: inactive
- AC50 [4]: 2.81 µM (active)
- AC50 [5]: 4.15 µM (active)
- outcome [6]: inactive
- AC50 [7]: 9.19 µM (active)
- outcome [8]: inactive
- AC50 [9]: 1.24 µM (active)
- AC50 [10]: 3.08 µM (active)
- outcome [11]: inactive
- AC50 [12]: 3.96 µM (active)
- AC50 [13]: 1.11 µM (active)
- AC50 [14]: 1.74 µM (active)
- AC50 [15]: 0.903 µM (active)
- outcome [16]: inactive
- AC50 [17]: 22.2 µM (active)
- outcome [18]: inactive
- AC50 [19]: 4 µM (active)

Structure (SMILES): COC(=O)c1ccc(I)cc1S(=O)(=O)NC(=O)Nc1nc(C)nc(OC)n1
- outcome [1]: inactive
- AC50 [2]: 62.4 µM (active)
- outcome [3]: inactive
- outcome [4]: inactive
- outcome [5]: inactive
- outcome [6]: inactive
- outcome [7]: inactive
- outcome [8]: inactive
- outcome [9]: inactive
- outcome [10]: inactive
- outcome [11]: inactive
- outcome [12]: inactive
- outcome [13]: inactive
- outcome [14]: inactive
- outcome [15]: inactive
- outcome [16]: inactive
- outcome [17]: inactive
- outcome [18]: inactive
- outcome [19]: inactive
